FLuc modulator: counter-screen for miR-21 project: firefly luciferase inhibitors or activators | P08659 | purified FLuc, Km substrates, luminescence inhibition | Potency, µM (doses to about 57.5 µM), actives largely listed as inhibitors | hit rate 6.9% among 360,000; note: nearly all actives have a fitted effect of over 55% in size
Target sequence (P08659 whole entry, looked up): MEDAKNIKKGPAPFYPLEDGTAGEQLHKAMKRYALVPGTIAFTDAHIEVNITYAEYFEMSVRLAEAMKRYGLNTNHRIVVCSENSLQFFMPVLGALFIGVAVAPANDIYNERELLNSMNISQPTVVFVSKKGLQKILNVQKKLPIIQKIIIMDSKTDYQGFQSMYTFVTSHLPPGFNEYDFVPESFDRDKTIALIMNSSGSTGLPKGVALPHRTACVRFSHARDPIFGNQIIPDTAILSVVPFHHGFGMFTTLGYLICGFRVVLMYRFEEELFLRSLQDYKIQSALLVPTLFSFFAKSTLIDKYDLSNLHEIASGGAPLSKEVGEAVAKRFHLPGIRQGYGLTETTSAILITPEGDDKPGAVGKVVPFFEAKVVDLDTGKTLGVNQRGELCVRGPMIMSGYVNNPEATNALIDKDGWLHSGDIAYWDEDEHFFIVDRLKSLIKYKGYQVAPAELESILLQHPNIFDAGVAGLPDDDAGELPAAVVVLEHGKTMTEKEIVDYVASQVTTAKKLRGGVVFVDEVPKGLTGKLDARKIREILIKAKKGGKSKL
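Biochemical qHTS of compounds, final roughly 60 µM downward over six points, against 10 nM purified firefly luciferase using Km concentrations of substrates (10 uM D-luciferin, 10 uM ATP) in Tris acetate pH 7.5 buffer; luminescence output.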
SMN2 splice up: SMN2 splice variant enhancement. Potency, µM (doses to about 46.1 µM), usual class: activators. HEK293 SMN2-luciferase splicing reporter, luminescence, 30-36 h. hit rate 2.8% among 210,000; note: nearly all actives have a fitted effect of over 55% in size
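HEK293 cells carry an SMN2 minigene-luciferase reporter in which exon 7 inclusion puts luciferase in frame. Cells were seeded at 2000 cells/well, attached for 10-12 hours, then exposed to compounds for 30-36 hours at 37C before ONE-Glo luminescence.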
ELG1 genotoxic: induces genotoxicity in HEK293T cells with luciferase-tagged ELG1; HEK293T ELG1-luciferase reporter, luminescence, 16 h; Potency, µM (doses to about 46 µM), usual class: activators; hit rate 1.3% among 330,000; AID 504466; note: nearly all actives have a fitted effect of over 60% in size
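Quantitative HTS format in 1536-well plates. HEK293T ELG1-luciferase reporter cells receive test compound and are incubated 16 hr at 37 °C, 5% CO2; ONE-Glo added, 30 min room temperature, then luminescence read.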
NPC1 prom act: NPC1 promoter activation; Huh7 NPC1 promoter luciferase reporter, 24 h; Potency, µM (highest dose often 9.22 µM), hits mostly activators; hit rate 2.4% among 320,000; note: nearly all actives have a fitted effect of over 60% in size
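Huh7 cells stably carrying NPC1 promoter–luciferase, plated in Opti-MEM with 10% FBS for 2 h, were exposed to compound in DMSO for 24 h at 37 °C; luciferase reagent was added for 10 min and luminescence read.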
Rab9 promoter act: Rab9 promoter activation. Potency, µM (top dose mostly 9.22 µM), usual class: activators. Huh7 Rab9 promoter-luciferase reporter, luminescence, 24 h. hit rate 2.8% among 320,000; note: nearly all actives have a fitted effect of over 60% in size
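Cells were plated at 1500 per well in reduced-serum medium with 10% FBS and left 2 h. Compound in DMSO was then added for 24 h at 37 °C. Reporter signal was read by luminescence after 10 min with luciferase detection reagent.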
ELG1 repair inh: inhibitors of ELG1-dependent DNA repair in HEK293T cells | HEK293T ELG1-luciferase reporter, luminescence, 16 h; DNA damage induced by 5-fluorouridine | hit rate 2.3% among 330,000 | Potency, µM (titrated, usually from 46.1 µM), actives largely listed as inhibitors | AID 504467; note: nearly all actives have a fitted effect of over 55% in size
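Step one: seed 2,000 cells per well. Step two: pin-transfer compound or DMSO alongside 5-fluorouridine. Step three: incubate 16 hr, 37 °C, 5% CO2. Step four: add ONE-Glo, wait 30 min, read luminescence.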
Each line names hits and unclear results; the compound was inactive in the other large screens. Only some compounds are listed: those with a hit (about 9.3% of all), similar ones and a draw of the others. Calls come from the whole dose curve; as a rule, active = well fitted curve in the direction sought with a large enough effect; inconclusive = small, poorly fitted or top-dose-only effect, or another doubt; inactive = no such curve, though single readings can be large; an effect the other way counts as inactive or inconclusive.

Fc1cccc(/C=N/Nc2ccc3ccccc3n2)c1	FLuc modulator 0.48µM, SMN2 splice up 2.5µM, ELG1 genotoxic inconclusive, NPC1 prom act 1.1µM, Rab9 promoter act inconclusive, ELG1 repair inh inconclusive
CCOC(=O)c1c(-c2cccc([N+](=O)[O-])c2)csc1NC(=O)CCCOc1ccccc1OC	ELG1 repair inh inconclusive (no result: SMN2 splice up)
COc1ccc(C2=NN(C(=O)CN3CCOCC3)C(c3nc4ccccc4[nH]3)C2)cc1 (stereo unspecified)	FLuc modulator 15µM, SMN2 splice up inconclusive, ELG1 genotoxic inconclusive, Rab9 promoter act inconclusive, ELG1 repair inh inconclusive
O=C(c1cc(COc2cccc(C(F)(F)F)c2)on1)N1CCC(c2ccccc2)CC1	none (no result: SMN2 splice up)
O=C(CNC(=O)Cc1ccccc1)NCC(=O)N1CCCCC1	none (no result: SMN2 splice up)
COc1ccc(C(=O)c2ccc(CC#N)s2)cc1	FLuc modulator 12µM, SMN2 splice up 13µM, ELG1 genotoxic inconclusive, NPC1 prom act inconclusive, Rab9 promoter act inconclusive, ELG1 repair inh inconclusive
O=C(NCCc1ccccc1)c1c[nH]c2c(F)cccc2c1=O	FLuc modulator inconclusive, Rab9 promoter act inconclusive, ELG1 repair inh inconclusive (no result: SMN2 splice up)
CC(C)OCCCNC(=O)CN1CCN(Cc2ccc(Cl)cc2)C1=O	none (no result: SMN2 splice up)
COc1ccc(OCc2cccc(C(=O)Nc3cc(C)on3)c2)cc1	FLuc modulator 3.79µM, SMN2 splice up 0.199µM, ELG1 genotoxic inconclusive, NPC1 prom act 0.1µM, Rab9 promoter act 0.1µM, ELG1 repair inh inconclusive
CC1CCN(C(=O)CCc2nnc(-c3ccccc3)o2)CC1	FLuc modulator 15µM, ELG1 genotoxic inconclusive, NPC1 prom act inconclusive, Rab9 promoter act inconclusive, ELG1 repair inh inconclusive (no result: SMN2 splice up)
COc1cc(CCN2C(=O)c3cccc4cccc(c34)C2=O)c(S(=O)(=O)NCCCO)cc1OC	FLuc modulator 21µM, ELG1 repair inh 5.8µM
Cc1ccc(-c2c(C#N)c(N)nc3c2CCCCC3)o1	none
O=C1c2ccccc2C(=O)N1c1ccc(-c2nc3ccccc3o2)cc1	FLuc modulator inconclusive, NPC1 prom act inconclusive, Rab9 promoter act 4.5µM, ELG1 repair inh inconclusive (no result: SMN2 splice up)
O=c1oc2c(CN3CCOCC3)c(O)ccc2cc1-c1ccccc1	none (no result: SMN2 splice up, ELG1 genotoxic, NPC1 prom act, Rab9 promoter act, ELG1 repair inh)
COC(=O)c1ccc(CSc2nnc(NCc3ccccc3)s2)o1	FLuc modulator inconclusive
O=C(CS(=O)CC(=O)N(c1ccccc1)C(C(=O)NC1CCCCC1)c1ccco1)Nc1ccc(F)cc1 (stereo unspecified)	none
COc1ccc(-n2nc3c(N4CCCC(C(=O)NCc5cccc(F)c5)C4)nnc(C)c3c2C)cc1 (stereo unspecified)	none (no result: SMN2 splice up, ELG1 genotoxic, NPC1 prom act, Rab9 promoter act, ELG1 repair inh)
Cc1cc(C(=O)Nc2cc(C(C)(C)C)on2)c(C)o1	FLuc modulator 9.5µM, ELG1 genotoxic inconclusive, NPC1 prom act inconclusive, Rab9 promoter act 2.8µM, ELG1 repair inh inconclusive (no result: SMN2 splice up)
O=C(COc1ccc(Br)cc1Cl)NC(=O)NC1CCCC1	FLuc modulator 9.5µM, ELG1 genotoxic inconclusive, Rab9 promoter act inconclusive, ELG1 repair inh inconclusive (no result: SMN2 splice up)
CCNC(=S)NNC(=O)c1cc(-c2cccc(C)c2)nc2ccccc12	FLuc modulator 0.338µM, SMN2 splice up inconclusive, NPC1 prom act inconclusive, Rab9 promoter act inconclusive, ELG1 repair inh inconclusive
COC(=O)c1sc(NC(=O)COc2ccc(C)cc2)nc1C	FLuc modulator 17µM
COC(=O)c1ccc(-c2nc3ccccc3o2)cc1	FLuc modulator 1.9µM, SMN2 splice up inconclusive, ELG1 genotoxic inconclusive, NPC1 prom act 3.55µM, Rab9 promoter act 0.631µM, ELG1 repair inh inconclusive
O=C(Cc1ccccc1)NCCCN1CCN(CCCNC(=O)Cc2ccccc2)CC1	none
CC(C)(CO)NC(=O)CCCOc1ccc(Cl)cc1Cl	FLuc modulator inconclusive, SMN2 splice up 10µM, ELG1 genotoxic 11µM, NPC1 prom act inconclusive, Rab9 promoter act inconclusive, ELG1 repair inh inconclusive
CN(C)c1ccc(/C=c2\sc3n(c2=O)CCCN=3)cc1	FLuc modulator 0.24µM, SMN2 splice up 1.6µM, ELG1 genotoxic inconclusive, NPC1 prom act 0.4µM, Rab9 promoter act 0.32µM, ELG1 repair inh inconclusive
COc1ccc(-c2ncc(CN3CCC(CO)(Cc4cccc(OC)c4)CC3)cn2)cc1	FLuc modulator inconclusive, ELG1 repair inh inconclusive (no result: SMN2 splice up)
Cc1ccc(-c2c[n+](CC(=O)Nc3c(C)cccc3C)c3n2CCC3)cc1	ELG1 repair inh inconclusive (no result: SMN2 splice up)
Cc1ccc(NC(=Nc2ccc(Br)cc2)N2CCOCC2)cc1C	none (no result: SMN2 splice up)
CCOc1cc2c(C#N)c(N3CCNCC3)nc(N)c2c(N)n1	SMN2 splice up inconclusive
Cc1cc2cc3c(cc2nc1SCc1ccccn1)OCCO3	FLuc modulator inconclusive, Rab9 promoter act inconclusive, ELG1 repair inh inconclusive
Cc1ccccc1C(OCCN(C)C)c1ccccc1 (stereo unspecified)	none
CCOc1ccc(NC(=O)C(C)Oc2ccccc2C(=O)Nc2ccc(C)c(Cl)c2)cc1 (stereo unspecified)	FLuc modulator 12µM, ELG1 repair inh inconclusive
CC(=O)c1sc(NC(=O)c2ccc(Br)o2)nc1C	FLuc modulator 19µM, ELG1 genotoxic 16µM, NPC1 prom act inconclusive, ELG1 repair inh inconclusive (no result: SMN2 splice up)
Nc1nc(CSC(=S)N2CCCCC2)nc(Nc2ccccc2)n1	FLuc modulator 26.9µM, SMN2 splice up inconclusive, ELG1 genotoxic inconclusive, Rab9 promoter act inconclusive, ELG1 repair inh inconclusive
Cc1cc(C(=O)COC(=O)Cc2n[nH]c(=O)c3ccccc23)c(C)n1-c1ccc2c(c1)OCO2	FLuc modulator inconclusive, ELG1 repair inh 13µM
